High-throughput results as filed in PubChem BioAssay.
A selection: hits, their analogues and other compounds. The true share with any hit is near 19%.
HT1080-NT tox: kills 2HG-producing HT-1080-NT fibrosarcoma cells. HT-1080-NT fibrosarcoma viability, CellTiter-Glo ATP luminescence, 48 h. Potency, µM (top dose mostly 46.1 µM), without a hit: at the highest dose activity, negative = less viability, actives largely listed as cytotoxic. 1.6% of 360,000 active. AID 686970;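 further: NT is the 2HG producing partner of a matched IDH1 knockdown line; 0% = DMSO-treated cells and -100% = media-only wells without cells; nearly all actives have a fitted effect of over 55% in size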
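HT-1080-NT fibrosarcoma cells (2HG-overproducing), 750 cells/well in RPMI with 5% FBS, dosed after 2 h and incubated 48 h at 37C. CellTiter-Glo luminescence normalized to DMSO and no-cell wells; concentration-response curves fitted and classed.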
KB-3-1 cytotox: KB-3-1 parental cell cytotoxicity; KB-3-1 viability, CellTiter-Glo ATP luminescence, 72 h; Potency, µM (highest dose often 46.1 µM), actives largely listed as cytotoxic; 1.4% of 400,000 active; AID 1347075; further: nearly all actives have a fitted effect of over 60% in size
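Luminescent ATP read-out (CellTiter-Glo) measures survival of drug-naive KB-3-1 cells after 72 h compound exposure at 37 °C. Titration series was screened from lowest to highest concentration, with DMSO vehicle plates as background controls.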
DT40 TDP1 no CPT: qHTS for Inhibitors of human tyrosyl-DNA phosphodiesterase 1 (TDP1): qHTS in cells in absence of CPT; DT40 Tdp1-/- hTDP1 cells, no CPT, ATP luminescence, 48 h; Potency, µM (series often up to 46.2 µM), inactives show top-dose activity change, negative = growth inhibition, hits mostly inhibitors; 15% of 420,000 active; further: nearly all actives have a fitted effect of over 55% in size
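Chicken DT40 Tdp1-/- cells stably complemented with human TDP1 were seeded at 400 cells/well with DMSO in place of 20 nM camptothecin. After compound pinning, cells grew at least 48 hr at 37 °C; viability read by CellTiter-Glo luminescence.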
HT1080 IDH1KD tx: kills HT-1080 cells with IDH1 knockdown. HT-1080 IDH1 knockdown viability, ATP luminescence, 48 h. Potency, µM (highest dose often 46.1 µM), inactives show at the top dose activity, negative = toxicity, actives largely listed as cytotoxic. 2% of 360,000 active;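 further: 0% = DMSO wells and -100% = cell-free medium wells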
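% activity derives from luminescence (CellTiter-Glo), normalised to DMSO and no-cell wells. HT-1080-IDH1KD cells, 750/well, had 48 h compound exposure at 37 °C.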
TDP1 cell CPT: growth inhibition of DT40 Tdp1-/-;hTDP1 cells with camptothecin (screen for TDP1 inhibitors) | AID 686979 | 12% of 420,000 active | Potency, µM (doses to about 46.2 µM), for the others: at the highest dose activity change, negative = growth inhibition, actives largely listed as inhibitors | chicken DT40 Tdp1-/-;hTDP1 cells + 20 nM CPT, ATP luminescence, 48 h; further: nearly all actives have a fitted effect of over 55% in size
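Chicken DT40 Tdp1-/- cells complemented with human TDP1, 400 cells/well, exposed to compounds plus 20 nM camptothecin for at least 48 h at 37 C; viability read as ATP content by CellTiter-Glo luminescence.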
KB-V1 cytotox: kills drug-selected multidrug resistant KB-V1 cells | KB-V1 MDR cells viability, CellTiter-Glo, 72 h | Potency, µM (series often up to 46.1 µM), hits mostly cytotoxic | 3.4% of 400,000 active | AID 1347076; further: nearly all actives have a fitted effect of over 60% in size
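Cytotoxicity via CellTiter-Glo luminescence after 72 h compound exposure at 37 degrees C. Cells: drug-selected KB-V1 line, DMEM phenol-red free plus 10% FBS. Compounds tested at multiple concentrations; normalized data fitted to concentration-effect curves.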
Starred values were filed as active, the others as inactive. The call rests on the fitted dose curve; in most records, active means well fitted curve in the direction sought with a large enough effect; inconclusive means small, poorly fitted or top-dose-only effect, or another doubt; inactive means no such curve, though single readings can be large; an effect the other way counts as inactive or inconclusive. Unless noted, on the % scale 0 is the no-effect control and ±100 the full control effect; potency means the concentration at half of the fitted maximal effect.

For Cc1cccc(C)c1NC(=O)C(c1ccc(C#N)cc1)n1c(=O)c(-c2ccccc2)nc2ccccc21 (centres undefined) the results were HT1080-NT tox -14%, KB-3-1 cytotox inactive, DT40 TDP1 no CPT inconclusive, HT1080 IDH1KD tx -11%, TDP1 cell CPT -5% and KB-V1 cytotox inactive.
Cc1ccccc1C(=O)n1nc(-c2ccco2)nc1NCc1cccs1 was read as KB-3-1 cytotox inactive, DT40 TDP1 no CPT inconclusive, TDP1 cell CPT 13µM* and KB-V1 cytotox inactive.
CN(C)C(CNC(=O)CCc1nc2sc3c(c2c(=O)[nH]1)CCCC3)c1ccccc1 (centres undefined) was read as HT1080-NT tox -3%, KB-3-1 cytotox inactive, DT40 TDP1 no CPT inconclusive, HT1080 IDH1KD tx -1%, TDP1 cell CPT inconclusive and KB-V1 cytotox inactive.
C[N+](C)(C)C/C=C1/COCO1 was read as HT1080-NT tox 19%, KB-3-1 cytotox inactive, DT40 TDP1 no CPT inconclusive, HT1080 IDH1KD tx 23%, TDP1 cell CPT 18µM* and KB-V1 cytotox inactive.
Screening CCCNC(=O)C1(C)CCN(C(=O)c2cc(F)cc(F)c2)C1 (centres undefined) returned HT1080-NT tox -5%, KB-3-1 cytotox inactive, DT40 TDP1 no CPT 6%, HT1080 IDH1KD tx -1%, TDP1 cell CPT -3% and KB-V1 cytotox inactive.
Screening CCOc1ccccc1NC(=O)c1cc(=O)c2ccccc2o1 returned HT1080-NT tox -7%, KB-3-1 cytotox inactive, DT40 TDP1 no CPT -12%, HT1080 IDH1KD tx 1%, TDP1 cell CPT 5% and KB-V1 cytotox inactive.
For C#CCn1c(=NC(=O)c2cccs2)sc2cccc(OCC)c21 the results were HT1080-NT tox -6%, KB-3-1 cytotox inactive, DT40 TDP1 no CPT 21µM*, HT1080 IDH1KD tx 9%, TDP1 cell CPT -25% and KB-V1 cytotox inactive.
CN(Cc1cccs1)C(=O)c1ccc(Cl)c(S(=O)(=O)N2CCCCCC2)c1 was read as HT1080-NT tox inconclusive, KB-3-1 cytotox inactive, DT40 TDP1 no CPT inconclusive, HT1080 IDH1KD tx -14%, TDP1 cell CPT -30% and KB-V1 cytotox inconclusive.
Screening C=C(C)C(=O)Oc1ccc(N=Nc2ccc(C)cc2)ccc1=O returned HT1080-NT tox inconclusive, KB-3-1 cytotox inactive, DT40 TDP1 no CPT 2.9µM*, HT1080 IDH1KD tx 23µM*, TDP1 cell CPT 10µM* and KB-V1 cytotox inconclusive.
`CCCc1cc(C(=O)Nc2c(C)nn(Cc3ccc(Cl)c(Cl)c3)c2C)no1` gave KB-3-1 cytotox inconclusive, DT40 TDP1 no CPT 26µM*, TDP1 cell CPT 13µM* and KB-V1 cytotox inconclusive.
For CC[C@@H]1CCCCc2ccccc2[C@@H](C(=O)C[C@@H](O)CC(C)=O)OC1=O the results were HT1080-NT tox 16%, KB-3-1 cytotox inactive, DT40 TDP1 no CPT -19%, HT1080 IDH1KD tx 10%, TDP1 cell CPT -14% and KB-V1 cytotox inactive.
`CCOC(=O)C1=C(C)N(C[C@@H]2CC[C@@H](Cc3ccc(-c4ccccc4)cc3)O2)C(=O)NC1c1cccc([N+](=O)[O-])c1` (some centres undefined) gave HT1080-NT tox -10%, KB-3-1 cytotox inactive, DT40 TDP1 no CPT inconclusive, HT1080 IDH1KD tx -7%, TDP1 cell CPT inconclusive and KB-V1 cytotox inactive.
Cc1ccc(C(=O)COC(=O)C2C3C=CC(C3)C2C(=O)OCC(=O)c2ccc(C)c(C)c2)cc1C (centres undefined) was read as HT1080-NT tox 3%, KB-3-1 cytotox inconclusive, DT40 TDP1 no CPT inconclusive, HT1080 IDH1KD tx -1%, TDP1 cell CPT inconclusive and KB-V1 cytotox 16µM*.
`COc1ccc(CCNC(=O)C(C)n2nc(C)c3c(C)n(-c4ccc(C)cc4)nc3c2=O)c(OC)c1` (centres undefined) gave HT1080-NT tox 21µM*, KB-3-1 cytotox inactive, DT40 TDP1 no CPT inconclusive, HT1080 IDH1KD tx -25%, TDP1 cell CPT 23µM* and KB-V1 cytotox inactive.
`CCOC(=O)COc1ccc(CC)cc1C(=O)c1ccn2nc(-c3ccccc3)cc2n1` gave KB-3-1 cytotox inactive, DT40 TDP1 no CPT 23µM*, TDP1 cell CPT 15µM* and KB-V1 cytotox inactive.
Screening CCOC(=O)c1csc(-c2ccc(COC(=O)c3ccccc3)o2)n1 returned HT1080-NT tox inconclusive, KB-3-1 cytotox inactive, DT40 TDP1 no CPT -2%, HT1080 IDH1KD tx 11%, TDP1 cell CPT -10% and KB-V1 cytotox inactive.
`COc1cc(C2C(C(=O)Nc3ccc(C)cc3C)=C(C)Nc3nc(SCc4ccccc4)nn32)cc(OC)c1OC` (centres undefined) gave KB-3-1 cytotox inactive, DT40 TDP1 no CPT 23µM*, TDP1 cell CPT 21µM* and KB-V1 cytotox inactive.
For Cc1cc(NS(=O)(=O)c2ccc(NC(=O)Cc3ccc([N+](=O)[O-])cc3)cc2)nc(C)n1 the results were HT1080-NT tox 3%, DT40 TDP1 no CPT 9%, HT1080 IDH1KD tx 7% and TDP1 cell CPT 8%.
For CSc1nsc(SCC(=O)Nc2nc3ccc(C)cc3s2)n1 the results were HT1080-NT tox -2%, KB-3-1 cytotox inactive, DT40 TDP1 no CPT inconclusive, HT1080 IDH1KD tx 11%, TDP1 cell CPT -17% and KB-V1 cytotox inactive.
For Cc1cc2nc(-c3ccccc3)c(Cc3ccsc3)n2c(C)c1Br the results were HT1080-NT tox -26%, KB-3-1 cytotox inconclusive, DT40 TDP1 no CPT 15µM*, HT1080 IDH1KD tx inconclusive, TDP1 cell CPT 15µM* and KB-V1 cytotox inactive.
Cc1ccccc1-n1c(Cc2cccs2)n[nH]c1=S was read as HT1080-NT tox inconclusive, KB-3-1 cytotox inactive, DT40 TDP1 no CPT 3%, HT1080 IDH1KD tx inconclusive, TDP1 cell CPT -9% and KB-V1 cytotox inactive.
For O=C1/C(=C/C=C/c2ccco2)SC(=S)N1c1ccc(O)cc1 the results were HT1080-NT tox -19%, KB-3-1 cytotox inactive, DT40 TDP1 no CPT inconclusive, HT1080 IDH1KD tx -20%, TDP1 cell CPT 18µM* and KB-V1 cytotox inactive.
`Cc1ccc(C(=O)N/N=C/C2=Cc3ccccc3OC2C)cc1` (centres undefined) gave HT1080-NT tox -21%, KB-3-1 cytotox inactive, DT40 TDP1 no CPT 15µM*, HT1080 IDH1KD tx -16%, TDP1 cell CPT inconclusive and KB-V1 cytotox inactive.
COc1ccc(-c2nn(-c3ccccc3)cc2/C=N/O)cc1OC was read as HT1080-NT tox -10%, KB-3-1 cytotox inactive, DT40 TDP1 no CPT 26µM*, HT1080 IDH1KD tx -1%, TDP1 cell CPT inconclusive and KB-V1 cytotox inactive.
